Results on 38 molecules are retold here after PubChem BioAssay (NCATS).

Records with an inconclusive call do not appear. Where a call stands in place of a potency, no number is given. Activity calls are given as the source filed them. The call rests on the fitted dose curve; in most records, active means well fitted cell-killing curve with a large enough effect; inconclusive means small, poorly fitted or top-dose-only effect, or effect the other way; inactive means flat fitted curve, though single readings scatter.
Potency means the concentration at half of the fitted maximal effect.

The first test concerns Tov-21-G. In words: Primary qHTS to identify gynecologic anti-cancer compounds using libraries of approved drugs and bioactive compounds (AID 1345084). Further: nearly all actives have a fitted effect of over 55% in size. The settings on record: Gynecologic cancer cell panel viability, ATPlite luminescence, 48 h; series mostly up to 57.5 µM. The method in brief: (§1)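 Five-point cytotoxicity, 48 h drug exposure at 37 C, 5% CO2, on cells seeded 16 h beforehand. ATP content read by ATPlite luminescence.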
On the technique in general: Quantitative high-throughput screening tests each substance at several concentrations.
Take `NC(=O)NC(=O)Cc1ccccc1`: the Potency entry is “inactive”.

As to `NC(=O)NNc1ccccc1`, the Potency result was “inactive”.

Take `N[C@H](C(=O)O)c1ccc(O)cc1`: the Potency entry was “inactive”.

Regarding `Nc1ccc(S(=O)(=O)NC(=O)c2ccccc2)cc1`, the Potency entry is “inactive”.

For the molecule `N[C@H]1C(O)O[C@H](CO)[C@@H](O)[C@@H]1O` (stereo partly drawn), the Potency result was “inactive”.

For the molecule `O=S(=O)(O)NC1CCCCC1`, the Potency result was “inactive”.

Consider `OC[C@H]1O[C@@H](O[C@@H]2[C@@H](CO)O[C@](O)(CO)[C@H]2O)[C@H](O)[C@@H](O)[C@H]1O`, for which the Potency result was “inactive”.

For `CN(C)CCCO[C@@H]1[C@H]2OC(C)(C)O[C@H]2O[C@@H]1C(O)CO` (stereo partly drawn), the Potency result was “inactive”.

Turning to `C[C@@H]1CC[C@@]2(OC1)O[C@H]1C[C@H]3[C@@H]4CC[C@H]5C[C@@H](O)CC[C@]5(C)[C@H]4CC(=O)[C@]3(C)[C@H]1[C@@H]2C`, the activity change, negative = cytotoxicity was 5.68% [at 6.55 µM] (inactive).

With `CC1=C(CC(=O)O)c2cc(F)ccc2/C1=C\c1ccc(S(C)=O)cc1` (stereo not drawn), the Potency result is “inactive”.

`COCCOC(=O)C1=C(C)NC(C)=C(C(=O)OC/C=C/c2ccccc2)C1c1cccc([N+](=O)[O-])c1` (stereo not drawn): the Potency result was “inactive”.

In the case of `O=S(=O)(O)c1cc(I)c(O)c2ncccc12`, the Potency entry is “inactive”.

Consider `CN1[C@@H]2CC(OC(=O)[C@H](CO)c3ccccc3)C[C@H]1[C@@H]1O[C@@H]12` (stereo partly drawn), for which the Potency result is “inactive”.

As to `CC1(C)OC(=O)NC1=O`, the Potency result was “inactive”.

With `CCCCCCCCCCCCCCCCCCOCC(O)CO` (stereo not drawn), the Potency entry was “inactive”.

Take `CC(=O)CCC(=O)O`: the Potency result was “inactive”.

Consider `C=CCn1c(=O)n([C@@H]2O[C@H](CO)[C@@H](O)[C@H]2O)c2nc(N)[nH]c(=O)c21`, for which the Potency entry is “inactive”.

For the molecule `CC(=O)c1ccc2c(c1)N(CCCN(C)C)c1ccccc1S2`, the Potency entry was “inactive”.

For the molecule `CC1(C)CO[C@@H](CC(=O)O)CN1`, the Potency entry was “inactive”.

For the molecule `CC(=O)Oc1c(C)c(C)c2c(c1C)CC[C@@](C)(CCC[C@H](C)CCC[C@H](C)CCCC(C)C)O2`, the Potency result was “inactive”.

As to `COc1ccc2cc1Oc1ccc(cc1)C[C@H]1c3c(cc4c(c3Oc3cc5c(cc3OC)CCN(C)[C@@H]5C2)OCO4)CCN1C`, the Potency entry is “inactive”.

Consider `CC[C@H]1CN2CCc3cc(OC)c(OC)cc3[C@@H]2C[C@@H]1C[C@H]1NCCc2cc(OC)c(OC)cc21`, for which the Potency was 3.55 µM (active).

For `C[C@H](N)[C@H](O)c1cccc(O)c1`, the Potency entry is “inactive”.

Regarding `COC(=O)C1=C(C)NC(C)=C(C(=O)OC)C1c1ccccc1[N+](=O)[O-]`, the Potency entry is “inactive”.

For `Cc1cc(O)cc2c1O[C@](C)(CCC[C@H](C)CCC[C@H](C)CCCC(C)C)CC2`, the Potency result was “inactive”.

Turning to `CCCCN(CCCC)CC(O)c1cc(Cl)cc2c1-c1ccc(Cl)cc1/C2=C/c1ccc(Cl)cc1` (stereo not drawn), the Potency entry was “inactive”.

`CC(=O)NC(Cc1ccccc1)C(=O)O` (stereo not drawn): the Potency entry was “inactive”.

Turning to `CC(=O)OCC(=O)[C@@]1(O)CC[C@H]2[C@@H]3CCC4=CC(=O)CC[C@]4(C)[C@H]3C(=O)C[C@@]21C`, the Potency result is “inactive”.

Turning to `CNCC(O)c1ccc(O)c(O)c1` (stereo not drawn), the Potency entry was “inactive”.

Take `CC[C@@]1(c2ccccc2)NC(=O)N(C)C1=O`: the Potency result is “inactive”.

The test system of another test is Tov112D. Described as above. The following applies: Gynecologic cancer cell panel viability, ATPlite luminescence, 48 h; series mostly up to 57.5 µM. The method, boiled down:
as §1
In general terms: ATP-based viability assays read luminescence as a measure of living cells.
Regarding `NC(=O)NC(=O)Cc1ccccc1`, the Potency entry is “inactive”.

As for `NC(=O)NNc1ccccc1`, the Potency result is “inactive”.

On to `N[C@H](C(=O)O)c1ccc(O)cc1`, for which the Potency result is “inactive”.

For `NC(=O)c1ncn([C@@H]2O[C@H](CO)[C@@H](O)[C@H]2O)n1`, the Potency result is “inactive”.

Turning to `Nc1ccc(S(=O)(=O)NC(=O)c2ccccc2)cc1`, the Potency result is “inactive”.

`CCN(CC)CCNC(=O)c1c(C)[nH]c(/C=C2\C(=O)Nc3ccc(F)cc32)c1C`: the Potency entry was “inactive”.

Regarding `N[C@H]1C(O)O[C@H](CO)[C@@H](O)[C@@H]1O` (stereo partly drawn), the Potency entry is “inactive”.

`O=S(=O)(O)NC1CCCCC1`: the Potency entry was “inactive”.

As for `OC[C@H]1O[C@@H](O[C@@H]2[C@@H](CO)O[C@](O)(CO)[C@H]2O)[C@H](O)[C@@H](O)[C@H]1O`, the Potency result is “inactive”.

For the molecule `CNCCC(Oc1ccc(C(F)(F)F)cc1)c1ccccc1` (stereo not drawn), the Potency entry was “inactive”.

For `CN(C)CCCO[C@@H]1[C@H]2OC(C)(C)O[C@H]2O[C@@H]1C(O)CO` (stereo partly drawn), the Potency result was “inactive”.

In the case of `C[C@@H]1CC[C@@]2(OC1)O[C@H]1C[C@H]3[C@@H]4CC[C@H]5C[C@@H](O)CC[C@]5(C)[C@H]4CC(=O)[C@]3(C)[C@H]1[C@@H]2C`, the activity change, negative = cytotoxicity is 10.1% [at 6.55 µM] (inactive).

Turning to `CSc1ccc2c(c1)N(CCC1CCCCN1C)c1ccccc1S2` (stereo not drawn), the Potency was 28.2 µM (active).

Regarding `CC1=C(CC(=O)O)c2cc(F)ccc2/C1=C\c1ccc(S(C)=O)cc1` (stereo not drawn), the Potency result is “inactive”.

`COCCOC(=O)C1=C(C)NC(C)=C(C(=O)OC/C=C/c2ccccc2)C1c1cccc([N+](=O)[O-])c1` (stereo not drawn): the Potency entry is “inactive”.

With `CC(=O)O[C@@]12CO[C@@H]1C[C@H](O)[C@@]1(C)C(=O)[C@H](O)C3=C(C)[C@@H](OC(=O)[C@H](O)[C@@H](NC(=O)OC(C)(C)C)c4ccccc4)C[C@@](O)([C@@H](OC(=O)c4ccccc4)[C@H]21)C3(C)C`, the Potency result was “inactive”.

Consider `C[C@H]1O[C@@H](n2cc(F)c(=O)[nH]c2=O)[C@H](O)[C@@H]1O`, for which the Potency entry is “inactive”.

As to `Cc1cc(N)c2ccccc2[n+]1CCCCCCCCCC[n+]1c(C)cc(N)c2ccccc21`, the Potency entry was “inactive”.

For the molecule `O=S(=O)(O)c1cc(I)c(O)c2ncccc12`, the Potency entry was “inactive”.

Consider `CN1[C@@H]2CC(OC(=O)[C@H](CO)c3ccccc3)C[C@H]1[C@@H]1O[C@@H]12` (stereo partly drawn), for which the Potency entry is “inactive”.

On to `CC1(C)OC(=O)NC1=O`, for which the Potency result was “inactive”.

Regarding `CCCCCCCCCCCCCCCCCCOCC(O)CO` (stereo not drawn), the Potency entry was “inactive”.

As for `CC(=O)CCC(=O)O`, the Potency entry is “inactive”.

For the molecule `C=CCn1c(=O)n([C@@H]2O[C@H](CO)[C@@H](O)[C@H]2O)c2nc(N)[nH]c(=O)c21`, the Potency entry was “inactive”.

For the molecule `CC(=O)c1ccc2c(c1)N(CCCN(C)C)c1ccccc1S2`, the Potency result is “inactive”.

As to `CC1(C)CO[C@@H](CC(=O)O)CN1`, the Potency result is “inactive”.

As for `CC(=O)Oc1c(C)c(C)c2c(c1C)CC[C@@](C)(CCC[C@H](C)CCC[C@H](C)CCCC(C)C)O2`, the Potency entry is “inactive”.

With `COc1ccc2cc1Oc1ccc(cc1)C[C@H]1c3c(cc4c(c3Oc3cc5c(cc3OC)CCN(C)[C@@H]5C2)OCO4)CCN1C`, the Potency result is “inactive”.

For the molecule `CC[C@H]1CN2CCc3cc(OC)c(OC)cc3[C@@H]2C[C@@H]1C[C@H]1NCCc2cc(OC)c(OC)cc21`, the Potency was 0.355 µM (active).

With `C[C@H](N)[C@H](O)c1cccc(O)c1`, the Potency entry is “inactive”.

Consider `COC(=O)C1=C(C)NC(C)=C(C(=O)OC)C1c1ccccc1[N+](=O)[O-]`, for which the Potency entry is “inactive”.

For the molecule `Cc1cc(O)cc2c1O[C@](C)(CCC[C@H](C)CCC[C@H](C)CCCC(C)C)CC2`, the Potency entry is “inactive”.

In the case of `CCN(CC)CCCC(C)Nc1c2ccc(Cl)cc2nc2ccc(OC)cc12` (stereo not drawn), the Potency result is “inactive”.

As for `CCCCN(CCCC)CC(O)c1cc(Cl)cc2c1-c1ccc(Cl)cc1/C2=C/c1ccc(Cl)cc1` (stereo not drawn), the Potency entry was “inactive”.

In the case of `CC(=O)NC(Cc1ccccc1)C(=O)O` (stereo not drawn), the Potency result was “inactive”.

Consider `CC(=O)OCC(=O)[C@@]1(O)CC[C@H]2[C@@H]3CCC4=CC(=O)CC[C@]4(C)[C@H]3C(=O)C[C@@]21C`, for which the Potency result is “inactive”.

Turning to `CNCC(O)c1ccc(O)c(O)c1` (stereo not drawn), the Potency result was “inactive”.

As to `CC[C@@]1(c2ccccc2)NC(=O)N(C)C1=O`, the Potency entry was “inactive”.
